# Values joined by “and” are separate entries in the source; they are usually repeats but may differ in a detail not shown here. Identical values can stand only once. Some structures have more than one record in an assay (separate samples or runs), and their calls can disagree. Active and inactive are the calls of the source. The calls were made as follows: active = hit-call score of the fitted dose curve at least 0.9, where 1 is the maximum; inactive = score below 0.9.
# Assay: ATG_MRE_CIS: Attagene CIS-FACTORIAL HepG2 Assay for human Metal Responsive Element (MRE) (AID 2282954)
# Conditions: HepG2 MRE cis-reporter transcription, Attagene multiplex; actives raise or lower the signal
# Protocol: ATG_CIS is a cell-based, multiplexed-readout assay that uses HepG2, a human liver cell line, with measurements taken at 24 hours after chemical dosing in a 24-well plate.ATG_MRE_CIS is one of 52 assay component(s) measured or calculated from the ATG_CIS assay. It is designed to make measurements of mRNA induction, a form of inducible reporter, as detected with fluorescence intensity signals by Reverse transcription polymerase chain reaction (RT-PCR) and Capillary electrophoresis technology.Data from the assay component ATG_MRE_CIS was analyzed into 1 assay endpoint. This assay endpoint, ATG_MRE_CIS, was analyzed with bidirectional fitting relative to DMSO as the negative control and baseline of activity. Using a type of inducible reporter, measures of mRNA for gain or loss-of-signal activity can be used to understand the reporter gene at the transcription factor-level as they relate to the gene MTF1. Furthermore, this assay endpoint can be referred to as a primary readout, because this assay has produced multiple assay endpoints where this one serves a reporter gene function. To generalize the intended target to other relatable targets, this assay endpoint is annotated to the dna binding intended target family, where the subfamily is zinc finger.
# Human liver HepG2 cells are transiently transfected with multiple reporter transcription units (MRTUs) in 6-well plates using FuGene 6 reagent (Roche; 3 ml FuGene/1 mg DNA). The MRTU constructs are regulated by a cis-regulating element (promoter). […] A major difference between the CIS and TRANS system is that in CIS activities of endogenous TFs are measured, whereas the TRANS assay evaluates changes in activities of exogenous, chimeric NR-Gal4 proteins. […] At the end of 24 hour incubation, total RNA was isolated using TriZol reagent (Invitrogen). The isolated RNA is then reverse-transcribed using oligo(dT) primer and Mo-MLV reverse transcriptase (Invitrogen) with DNAse I (Ambion) treatment for 30 min. The one-tenth of the produced cDNA was amplified by PCR using Taq DNA polymerase (Invitrogen) and two reporter sequence-specific primers. The PCR products were fluorescently labeled by primer extension with 6-arboxyfluorescein (6-FAM) 5'-labeled reporter sequence-specific primer (2 min at 95 C, 20 s at 68 C and 10 min at 72 C) and these products were digested with 5U of HpaI (New England Biolabs) for 2h at 37 C. The fragments were purified using Qiaquick PCR columns (Qiagen), analyzed on an ABI 3130xL genetic analyzer (Applied Biosystems) with peak positions identified by using a set of X-rhodamine (ROX)-labeled MapMarker1000 molecular weight standards (BioVentures). The raw capillary electrophoresis data was processed using Attagraph software (Attagene).
SMILES,outcome,AC50
CCOC(=O)COc1cc(-n2ncc(C(F)(F)F)c(C)c2=O)c(F)cc1Cl,inactive,
CCCCCOC(=O)COc1cc(N2C(=O)C3=C(CCCC3)C2=O)c(F)cc1Cl,inactive,
CCCCC(CC)CN1C(=O)C2C3C=CC(C3)C2C1=O (stereo not given),,68.5 µM (active)
CCOC(=O)C(C)Oc1ccc(Oc2nc3ccc(Cl)cc3o2)cc1 (stereo not given),inactive,
O=C(c1ccc(O)cc1O)c1ccc(O)cc1O,inactive,
N[C@@H](Cc1cc(I)c(Oc2ccc(O)c(I)c2)c(I)c1)C(=O)O,inactive,50.6 µM (active) and 23.7 µM (active) and 94 µM (active)
O=C(O)C1(C(=O)Nc2ccc(Cl)cc2Cl)CC1,inactive,
CC(C)(C)[C@@H](O)[C@@H](Cc1ccc(Cl)cc1)n1cncn1,inactive,
C[C@]12CC[C@@H]3c4ccc(O)cc4C[C@@H](CCCCCCCCCS(=O)CCCC(F)(F)C(F)(F)F)[C@H]3[C@@H]1CC[C@@H]2O (stereo not given in full),inactive,1.39 µM (active)
CCNc1nc(N)nc(Cl)n1,inactive,
CCCN(CCC)C(=O)SCC,inactive,
CCSC(=O)N(CC(C)C)CC(C)C,inactive,
COc1nc(C)nc(NC(=O)NS(=O)(=O)c2ccccc2OCCCl)n1,inactive,
CCCCCCC(C)OC(=O)COc1nc(F)c(Cl)c(N)c1Cl (stereo not given),inactive,
S=C([S-])NCCNC(=S)[S-].[Mn+2],inactive,
C=CCOC(Cn1ccnc1)c1ccc(Cl)cc1Cl (stereo not given),,24.5 µM (active)
O=C(O)c1ccccc1,inactive,

SMILES,outcome,AC50
COC(=O)c1ccc(CNS(C)(=O)=O)cc1S(=O)(=O)NC(=O)Nc1nc(OC)cc(OC)n1,inactive,
CC(C)CCCCCCc1ccc(O)cc1,inactive,16.3 µM (active) and 17.6 µM (active)
S=C(S)NCCNC(=S)S.[Mn+2].[S-]C([S-])=NCCN=C([S-])[S-].[Zn+2],inactive,
CC(=O)[C@H]1CC[C@H]2[C@@H]3CCC4=CC(=O)CC[C@]4(C)[C@H]3CC[C@]12C,inactive,33.4 µM (active) and 38.9 µM (active) and 117 µM (active)
O=C(c1ccccc1)C1CCCCC1,inactive,
COC(=O)CSc1cc(N=c2sc(=O)n3n2CCCC3)c(F)cc1Cl,inactive,
OB(O)O,inactive,
C[C@]12C[C@H](O)[C@H]3[C@@H](CCC4=CC(=O)CC[C@@]43C)[C@@H]1CC[C@@H]2C(=O)CO,inactive,
c1ccc2[nH]c(-c3cscn3)nc2c1,inactive,
CCN(CC)C(=O)c1cccc(C)c1,inactive,
CCOC(=O)C(C)Oc1ccc(Oc2cnc3cc(Cl)ccc3n2)cc1 (stereo not given),inactive,
CC(=O)S[C@@H]1CC2=CC(=O)CC[C@]2(C)[C@H]2CC[C@@]3(C)[C@@H](CC[C@@]34CCC(=O)O4)[C@H]12,inactive,76.9 µM (active) [middle of 4 runs]
CCOC(=O)[C@H](C)Oc1ccc(Oc2nc3ccc(Cl)cc3o2)cc1,inactive,
N#CSCSc1nc2ccccc2s1,inactive,
CN(C)C(=O)Nc1ccc(Cl)c(Cl)c1,inactive,77.4 µM (active)
C#C[C@]1(O)CC[C@H]2[C@@H]3CCC4=CC(=O)CC[C@@H]4[C@H]3CC[C@@]21CC,inactive,
Oc1ccc(C(c2ccc(O)cc2)C(Cl)(Cl)Cl)cc1,inactive,

# — PubChem BioAssay (EPA / NIEHS)
